ELG1 DNA repair – inhibitors of ELG1-dependent DNA repair in HEK293T cells | HEK293T ELG1-luciferase reporter, luminescence, 16 h; DNA damage induced by 5-fluorouridine | Potency, µM (series often up to 46.1 µM), without a hit: at the top dose activity change, negative = inhibition, hits mostly inhibitors | hit rate 2.3% among 330,000 | AID 504467; also: % is scaled to controls: 0 for no effect and ±100 for the full control effect; nearly all actives have a fitted effect of over 55% in size
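Overnight (16 hr) co-exposure of 2,000 cells/well to 5-fluorouridine and compound at 37 °C preceded detection. Luciferase was quantified via ONE-Glo luminescence; loss of signal denotes inhibition.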
Rab9 promoter act – activates the Rab9 promoter; Huh7 Rab9 promoter-luciferase reporter, luminescence, 24 h; Potency, µM (doses to about 9.22 µM), inactives show top-dose activation, negative = inhibition, hits mostly activators; hit rate 2.8% among 320,000; AID 485297; also: % of control where 0% means no effect; nearly all actives have a fitted effect of over 60% in size
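Luminescence read-out: Huh7 cells stably expressing Rab9-luciferase, treated 24 h with compound at 37 °C, then lysed with luciferase reagent for 10 min at ambient before reading.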
SMN2 splice enh – enhancers of SMN2 splice variant expression; HEK293 SMN2-luciferase splicing reporter, luminescence, 30-36 h; AID 1458; hit rate 2.8% among 210,000; Potency, µM (series often up to 46.1 µM), inactives show at the highest dose activity change, positive = activation, usual class: activators; also: % of control where 0% means no effect; nearly all actives have a fitted effect of over 55% in size
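HEK293 cells carry an SMN2 […]–luciferase reporter in which exon 7 inclusion puts luciferase in frame. Cells were plated 10-12 h before compound addition, then incubated 30-36 h at 37C. ONE-Glo luminescence was read; sodium butyrate at 4.5 mM final served as control.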
FLuc modulator – inhibits or activates purified firefly luciferase, miR-21 counter-screen; AID 588342; hit rate 6.9% among 360,000; purified FLuc, Km substrates, luminescence inhibition; Potency, µM (highest dose often 57.5 µM), for the others: at the highest dose activity change, negative = inhibition, usual class: inhibitors; P08659;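 also: plate controls were vehicle for no effect and reference inhibitor for full effect; nearly all actives have a fitted effect of over 55% in size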
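Purified P. pyralis luciferase, 10 nM final, with Km-level 10 uM D-luciferin and 10 uM ATP in 50 mM Tris acetate pH 7.5, 10 mM Mg acetate, 0.01% Tween-20, 0.05% BSA; 6-point qHTS titration about 60 µM downward; luminescence read.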
ELG1 genotox – inducers of genotoxicity in HEK293T ELG1-luciferase cells. AID 504466. Potency, µM (highest dose often 46 µM), for inactives: top-dose activity change, positive = activation, hits mostly activators. HEK293T ELG1-luciferase reporter, luminescence, 16 h. hit rate 1.3% among 330,000; also: % of control where 0% means no effect; nearly all actives have a fitted effect of over 60% in size
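Cells (2,000/well) expressing the ELG1-luciferase fusion are dosed by pin tool and kept 16 hr at 37 °C, 5% CO2. Signal comes from ONE-Glo luciferase reagent after 30 min at room temperature.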
NPC1 promoter act – NPC1 promoter activation; hit rate 2.4% among 320,000; Huh7 NPC1 promoter luciferase reporter, 24 h; AID 485313; Potency, µM (highest dose often 9.22 µM), without a hit: top-dose activation, actives largely listed as activators; also: % of control where 0% means no effect; nearly all actives have a fitted effect of over 60% in size
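Luciferase expression driven by the NPC1 promoter was measured in stably transfected Huh7 cells after a 24 h compound incubation, using a luciferase reagent and a luminescence read.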
ELG1 FLuc counter – luciferase inhibition in cell-free luciferin readout for ELG1 hits; AID 624247; hit rate 3% among 350; shares compounds with ELG1 DNA repair; cell-free firefly luciferase luminescence counter-screen, ViewLux; Potency, µM (titrated, usually from 46.1 µM), without a hit: at the highest dose activity change, negative = inhibition, most hits filed as inhibitors; also: % is scaled to controls: 0 for no effect and ±100 for the full control effect
ELG1-Luc inh – confirmation of human ELG1-dependent DNA repair inhibitors | HEK293T ELG1-luciferase levels, luminescence; cells co-treated with 5-fluorouridine | Potency, µM (top dose mostly 46.1 µM), for inactives: at the top dose activity change, negative = inhibition, actives largely listed as inhibitors | AID 624248 | shares compounds with ELG1 DNA repair | hit rate 68% among 670; also: % is scaled to controls: 0 for no effect and ±100 for the full control effect; nearly all actives have a fitted effect of over 55% in size
ELG1 MMS Luc – MMS-stimulated human ELG1 repair inhibition, confirmed. hit rate 53% among 670. AID 624249. HEK293T luciferase-tagged ELG1 level, MMS stimulated. Potency, µM (series often up to 46.1 µM), inactives show at the top dose activity change, negative = inhibition, most hits filed as inhibitors. shares compounds with ELG1 DNA repair; also: % is scaled to controls: 0 for no effect and ±100 for the full control effect; nearly all actives have a fitted effect of over 60% in size
ELG1 5FU viab – confirmation of ELG1 repair inhibitors: viability with 5FU. shares compounds with ELG1 DNA repair. cell viability with 5-FU, ELG1-dependent repair. Potency, µM (doses to about 46.1 µM), inactives show at the top dose activity change, negative = viability loss, usual class: cytotoxic. 670 tested, under 10 active. AID 624250;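 also: ELG1-luc HEK293T cells cotreated with 5-fluorouridine at 10 µM final; viability measured 16 h after compound addition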
ELG1 MMS viab – confirmation of ELG1 repair inhibitors: viability with MMS; shares compounds with ELG1 DNA repair; Cell viability with MMS, ELG1-dependent DNA repair; hit rate 33% among 670; Potency, µM (doses to about 46.1 µM), without a hit: top-dose activity change, negative = viability loss, actives largely listed as cytotoxic;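 also: ELG1-luc HEK293T cells co-treated with 10 µM MMS; viability read 16 h after compound addition; % is scaled to controls: 0 for no effect and ±100 for the full control effect; nearly all actives have a fitted effect of over 60% in size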
Cell viab unstim – unstimulated viability counter-screen for ELG1 repair hits; shares compounds with ELG1 DNA repair; Potency, µM (titrated, usually from 45.9 µM), for inactives: at the highest dose activity change, negative = loss of viability, actives largely listed as cytotoxic; hit rate 8% among 900; AID 624252; cell viability counter-screen, unstimulated, luminescence;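 also: compound exposure lasted 16 hours before reading; % is scaled to controls: 0 for no effect and ±100 for the full control effect; nearly all actives have a fitted effect of over 55% in size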
FLuc biochem – firefly luciferase inhibition counter-screen; purified firefly luciferase, luminescence counter-screen; AID 624253; shares compounds with ELG1 DNA repair; hit rate 10% among 350; Potency, µM (highest dose often 57.5 µM), without a hit: at the highest dose activity, negative = inhibition, hits mostly inhibitors; also: % is scaled to controls: 0 for no effect and ±100 for the full control effect
* hit, by the source's call. Compounds with a hit are over-represented: about 9.3% of the library has one in this group of screens. Calls follow the shape of the dose curve; as a rule, active = well fitted curve in the direction sought with a large enough effect; inconclusive = small, poorly fitted or top-dose-only effect, or another doubt; inactive = no such curve, though single readings can be large; an effect the other way counts as inactive or inconclusive. Potency is read from the fitted curve at half-maximal effect.

For CC1CCCCC1NC(=O)CN1C(=O)NC(C)(c2ccc(OC(F)F)cc2)C1=O (stereo unspecified) the results were ELG1 DNA repair -9%, Rab9 promoter act -7%, SMN2 splice enh 16%, FLuc modulator 2%, ELG1 genotox 5%, NPC1 promoter act -5%, ELG1 FLuc counter 1%, Cell viab unstim 2% and FLuc biochem 4%.
For CC(=O)c1cccc(NC(=O)c2cc3c(s2)-c2c(C)cccc2OC3)c1 the results were SMN2 splice enh -2% and FLuc modulator -6%.
For Cc1ccc(Cn2c(Sc3ncccn3)nc3c2c(=O)[nH]c(=O)n3C)cc1 the results were ELG1 DNA repair inconclusive, Rab9 promoter act -2%, SMN2 splice enh 5%, FLuc modulator 4%, ELG1 genotox -10% and NPC1 promoter act 1%.
For O=C(Nc1ccc(Br)cc1)c1ccc(F)c(S(=O)(=O)N2CCN(c3ccccn3)CC2)c1 the results were ELG1 DNA repair 2.9µM*, Rab9 promoter act -26%, SMN2 splice enh -55%, FLuc modulator -6%, ELG1 genotox -5%, NPC1 promoter act -24%, ELG1 FLuc counter -8%, ELG1-Luc inh 32µM*, ELG1 MMS Luc inconclusive, ELG1 5FU viab -11%, ELG1 MMS viab inconclusive, Cell viab unstim inconclusive and FLuc biochem -15%.
Cc1cc(C)c(Cc2c(C)nc3c(C(=O)NCc4ccco4)cnn3c2C)c(C)c1 was read as ELG1 DNA repair 7.3µM*, Rab9 promoter act -14%, SMN2 splice enh -64%, FLuc modulator 1%, ELG1 genotox -7%, NPC1 promoter act -11%, ELG1 FLuc counter -13%, ELG1-Luc inh inconclusive, ELG1 MMS Luc 7.1µM*, ELG1 5FU viab -3%, ELG1 MMS viab 7.9µM*, Cell viab unstim inconclusive and FLuc biochem 6%.
For COc1ccc(OCCCC(=O)N2CCN(S(=O)(=O)c3cccc(F)c3)CC2)cc1 the results were ELG1 DNA repair -21%, Rab9 promoter act -7%, FLuc modulator 0%, ELG1 genotox -5% and NPC1 promoter act -2%.

Screening data: PubChem BioAssay, National Center for Advancing Translational Sciences (NCATS)
